According to the antibiotic and cytotoxicity screens of Wong et al. (2023):
Screen size: about 39,000 compounds; about 3,300 (8.5%) were called active. The sample holds actives, similar compounds and a random draw of the others, so the mix is not that of the screen.

test system: HepG2; assay: cytotoxicity call (relative viability < 0.9); settings: 10 µM

SMILES | cytotoxicity call
C[C@@H]1CCCCO[C@H](CN(C)Cc2ccccc2)[C@@H](C)CN([C@H](C)CO)C(=O)c2cc(NS(=O)(=O)c3ccc(F)cc3)ccc2O1 | inactive
C[C@H](CO)N1C[C@H](C)[C@H](CN(C)Cc2ccc(Oc3ccccc3)cc2)OCc2ccccc2-c2ccccc2C1=O | inactive
O=C(Cn1cc(COc2ccc(-n3cccc3)cc2)nn1)NS(=O)(=O)c1ccccc1C(F)(F)F | inactive
CCCNC(=O)N(C)C[C@H]1Oc2cc(C#Cc3ccccn3)ccc2S(=O)(=O)N([C@@H](C)CO)C[C@@H]1C | inactive
CNC(=O)C[C@H]1CC[C@H]2[C@@H](COC[C@@H](O)CN2C(=O)Nc2ccc3c(c2)OCO3)O1 | inactive
C[C@@H]1CCCCO[C@H](CN(C)C(=O)Nc2ccc(C(F)(F)F)cc2)[C@@H](C)CN([C@H](C)CO)C(=O)c2cc(NC(=O)Nc3ccc(F)cc3)ccc2O1 | active
CN(C)CC(=O)N1CC(=O)N2[C@H](CO)[C@@H](c3ccc(C#Cc4cccnc4)cc3)[C@H]2C1 | inactive
C[C@@H]1CN([C@H](C)CO)C(=O)c2cc(NS(=O)(=O)c3ccccc3)ccc2O[C@H]1CN(C)S(=O)(=O)c1cn(C)cn1 | inactive
C[C@H](CO)N1C[C@H](C)[C@H](CN(C)C(=O)Nc2ccc(F)cc2)Oc2c(NC(=O)Nc3cccc4ccccc34)cccc2C1=O | active
NC(=O)c1ccc[n+](CC(=O)N2CCCCC2)c1 | inactive
COc1ccc2c3c([nH]c2c1)[C@H](CO)N(C[C@]13CCN(CC1)C(=O)Nc1cccc(c1)F)C(=O)c1ccc(cc1)F | inactive
CCOC(=O)OC[C@@H]1[C@@H]2NC(=O)N(C)[C@@]1(COC(=O)NCCCCCC(=O)NO)Oc1ccccc12 | inactive
N[C@@H](C(=O)O)[C@@H](O)[C@H](O)[C@H](O)CO | inactive
CC1=C(CCC(=O)O)c2cc3[nH]c(cc4nc(cc5[nH]c(cc1n2)c(C)c5C(C)O)C(C)=C4C(C)O)c(C)c3CCC(=O)O (configuration not stated) | active
CC(C)NC(=O)Nc1ccc2c(c1)CC(=O)N([C@@H](C)CO)C[C@H](C)[C@@H](CN(C)Cc1ccc(C(=O)O)cc1)O2 | inactive
CC1CC(OC(=O)c2ccccc2O)CC(C)(C)C1 (configuration not stated) | active
C[C@@H]1CCCCO[C@H](CN(C)S(=O)(=O)c2ccc(Cl)cc2)[C@H](C)CN([C@H](C)CO)C(=O)c2cc(NC(=O)NC3CCCCC3)ccc2O1 | active
COc1ccc(CN(C)C[C@@H]2OCCCC[C@@H](C)Oc3ccc(NC(=O)Nc4ccc(C(F)(F)F)cc4)cc3C(=O)N([C@@H](C)CO)C[C@H]2C)cc1 | active
C[C@@H]1CCCCO[C@@H](CN(C)C(=O)Nc2ccccc2)[C@H](C)CN([C@H](C)CO)C(=O)c2cc(NS(=O)(=O)c3ccc(F)cc3)ccc2O1 | active
Clc1ccc(Cn2ccnc2)cc1 | inactive
C[C@@H]1CCCCO[C@@H](CN(C)Cc2ccc3c(c2)OCO3)[C@H](C)CN([C@@H](C)CO)C(=O)c2cc(NC(=O)Nc3ccc(C(F)(F)F)cc3)ccc2O1 | active
C[C@@H]1CN([C@H](C)CO)C(=O)c2cc(NC(=O)Nc3ccc(C(F)(F)F)cc3)ccc2O[C@@H](C)CCCCO[C@H]1CN(C)C(=O)Nc1ccc(C(F)(F)F)cc1 | active
O=C(C[C@@H]1CC[C@H]2[C@@H](COC[C@@H](O)CN2CC2CCOCC2)O1)N1CCOCC1 | inactive
C[C@@H]1CN([C@@H](C)CO)C(=O)Cc2cc(NS(=O)(=O)c3ccccc3)ccc2O[C@H]1CN(C)S(=O)(=O)c1cn(C)cn1 | inactive
Cc1ccc(-c2ccc3c(c2)O[C@H](CN(C)C(=O)NC(C)C)[C@H](C)CN([C@@H](C)CO)S3(=O)=O)cc1 | inactive

SMILES | cytotoxicity call
C[C@H](CO)N1C[C@H](C)[C@H](CN(C)CC2CCCCC2)OCCCC[C@H](C)Oc2ccc(NC(=O)C3CCCCC3)cc2C1=O | inactive
CC1(O)CCC(C(C)(C)O)CC1.O (configuration not stated) | inactive
O=C(NO)c1ccncc1 | inactive
C[C@@H]1CN([C@@H](C)CO)C(=O)Cc2cc(NC(=O)Cc3cn(C)c4ccccc34)ccc2O[C@H]1CN(C)Cc1ccc(Oc2ccccc2)cc1 | active
C[C@H]1CCCCO[C@H](CN(C)Cc2ccc(Cl)c(Cl)c2)[C@@H](C)CN([C@@H](C)CO)C(=O)c2cc(NS(=O)(=O)c3ccc(F)cc3)ccc2O1 | inactive
COC(=O)C1=C2CC[C@H](CO)NC(=O)N[C@H](Cc3ccccc3)C(=O)NCc3cn(nn3)C[C@H](Cc3ccccc3)NC(=O)c3oc(c(C(=O)OC)c3C(=O)OC)CC[C@H](CO)NC(=O)N[C@H](Cc3ccccc3)C(=O)NCc3cn(nn3)C[C@H](Cc3ccccc3)NC(=O)C(=C1C(=O)OC)O2 | inactive
O=S(=O)(NCCCN(C/C=C/c1ccc(F)cc1)C/C=C/c1ccc(F)cc1)c1cccc2cnccc12 | inactive
CCOc1ccc(-n2c([C@@H](C)N(Cc3cccnc3)C(=O)Cc3ccc(F)c(C(F)(F)F)c3)nc3ncccc3c2=O)cc1 | inactive
CCc1ccc(Nc2c3c(nc4ccccc24)CCC3)cc1 | active
COc1ccc(CNC(=O)C[C@H]2C[C@@H]3c4cc(NS(=O)(=O)c5ccc(F)cc5)ccc4O[C@@H]3[C@H](CO)O2)cc1 | inactive
COc1ccc(NC(=O)N(C)C[C@@H]2OCCCC[C@@H](C)Oc3ccc(NC(=O)Nc4cccc5ccccc45)cc3C(=O)N([C@@H](C)CO)C[C@@H]2C)cc1 | inactive
COc1ccc2c3c([nH]c2c1)[C@H](CO)N(C[C@]13CCN(CC1)CC1CCCC1)C(=O)Nc1cccc(c1)F | active
C[C@@H]1CN([C@H](C)CO)C(=O)c2cccc(NC(=O)Nc3ccc(C(F)(F)F)cc3)c2O[C@H]1CN(C)CC1CCCCC1 | active
C[C@@H]1CN([C@@H](C)CO)C(=O)c2cc(NC(=O)Nc3cccc4ccccc34)ccc2O[C@@H]1CN(C)C(=O)Nc1ccccc1 | inactive
CC(C)NC(=O)Nc1ccc2c(c1)C(=O)N([C@H](C)CO)C[C@H](C)[C@H](CN(C)Cc1ccccc1)OCCCC[C@H](C)O2 | inactive
COc1ccc(NC(=O)[C@@H]2[C@H](c3ccc(C)cc3)CC(=O)N2C(=O)OCc2ccccc2)c2ncccc12 | inactive
C=CCN(C(=O)[C@H]1N(C(C)(C)CO)C(=O)[C@H]2[C@H](C(=O)O)[C@@H]3C=C[C@@]21O3)C(C)(C)C | inactive
Cc1noc(C)c1NC(=O)Nc1ccc2c(c1)C(=O)N([C@@H](C)CO)C[C@@H](C)[C@H](CN(C)Cc1ccc(Oc3ccccc3)cc1)O2 | inactive
C[C@H]1CN([C@@H](C)CO)C(=O)c2cccc(NC(=O)C3CCCCC3)c2O[C@@H]1CN(C)Cc1ccc(Cl)c(Cl)c1 | active
C[C@@H]1CN([C@@H](C)CO)C(=O)Cc2cc(NC(=O)c3ccncc3)ccc2O[C@@H]1CN(C)S(=O)(=O)c1cn(C)cn1 | inactive
C[C@H](CO)N1C[C@H](C)[C@@H](CN(C)Cc2ccc(F)cc2)Oc2cc(C#CCN(C)C)ccc2S1(=O)=O | inactive
C[C@@H]1CN([C@H](C)CO)C(=O)c2cc(NC(=O)NC3CCCCC3)ccc2O[C@H]1CN(C)Cc1ccc(-c2ccccc2)cc1 | inactive
C[C@@H]1CN([C@@H](C)CO)S(=O)(=O)c2ccc(/C=C/c3ccccc3)cc2O[C@H]1CN(C)C(=O)Nc1cc(F)ccc1F | inactive
C[C@H](CO)N1C[C@H](C)[C@@H](CN(C)S(=O)(=O)c2cccs2)OCCCC[C@H](C)Oc2ccc(NC(=O)Nc3ccc(F)cc3)cc2C1=O | inactive
COc1ccc(NC(=O)Nc2ccc3c(c2)C(=O)N([C@H](C)CO)C[C@@H](C)[C@H](CN(C)S(=O)(=O)c2ccc(C)cc2)OCCCC[C@@H](C)O3)cc1 | inactive

SMILES | cytotoxicity call
COc1ccc(C#Cc2cnc3c(c2)C(=O)N([C@@H](C)CO)C[C@H](C)[C@@H](CN(C)C(=O)CN(C)C)O3)cc1 | inactive
C[C@H]1CN([C@@H](C)CO)C(=O)c2cc(NC(=O)Nc3ccc(C(F)(F)F)cc3)ccc2O[C@H]1CN(C)Cc1ccc(-c2ccccc2)cc1 | active
O=c1c(O)c(-c2ccc(O)c(O)c2)oc2c(O[C@@H]3O[C@H](CO)[C@H](O)[C@@H](O)[C@H]3O)c(O)cc(O)c12 | active
O=C(CN1CCOCC1)NCC[C@@H]1CC[C@@H](NS(=O)(=O)c2ccc(F)cc2)[C@@H](CO)O1 | inactive
CN(Cc1cnc2nc(N)nc(N)c2n1)c1ccc(C(=O)N[C@@H](CCC(=O)O)C(=O)O)cc1 | active
C[C@@H]1CN([C@H](C)CO)C(=O)c2cc(NC(=O)c3ccncc3)ccc2O[C@H]1CN(C)Cc1ccc2c(c1)OCO2 | inactive
COc1ccc(S(=O)(=O)N(C)C[C@@H]2Oc3ccc(NS(=O)(=O)c4ccccc4)cc3CC(=O)N([C@@H](C)CO)C[C@H]2C)cc1 | active
COC(=O)[C@@H](N)Cc1ccc(-n2cc(CCC(=O)NO)nn2)cc1 | active
COc1ccc(S(=O)(=O)N(C)C[C@@H]2OCCCC[C@H](C)Oc3ccc(NC(=O)Nc4c(C)noc4C)cc3C(=O)N([C@@H](C)CO)C[C@H]2C)cc1 | inactive
C[C@@H]1CN([C@@H](C)CO)C(=O)c2cc(NC(=O)Nc3ccccc3)ccc2O[C@@H](C)CCCCO[C@@H]1CN(C)Cc1ccccc1 | inactive
C=C(C)[C@]1(O)OC(=O)C=C1OC | inactive
COc1ccc(CN(C)C[C@@H]2Oc3c(NC(=O)CCCCCC(=O)Nc4ccccc4N)cccc3C(=O)N([C@@H](C)CO)C[C@H]2C)cc1 | inactive
CC(C)NC(=O)N(C)C[C@@H]1Oc2ccc(NC(=O)CCC(F)(F)F)cc2C(=O)N([C@H](C)CO)C[C@H]1C | inactive
C[C@@H]1CCCCO[C@@H](CN(C)C(=O)CCC(F)(F)F)[C@@H](C)CN([C@@H](C)CO)C(=O)c2cc(NC(=O)Nc3ccc4c(c3)OCO4)ccc2O1 | inactive
C[C@H](CO)N1C[C@H](C)[C@@H](CN(C)Cc2ccc(Cl)c(Cl)c2)Oc2ccc(NC(=O)NC3CCCCC3)cc2CC1=O | inactive
CCNC(=O)N1CCCC[C@@H]1CO | inactive
C[C@H]1CCCN(C(=O)CCNS(=O)(=O)c2ccc3c(c2)c(=O)n(C)c(=O)n3C)C1 | active
Cc1noc(C)c1NC(=O)Nc1cccc2c1O[C@@H](CN(C)Cc1ccc(-c3ccccc3)cc1)[C@@H](C)CN([C@H](C)CO)C2=O | inactive
O=C(Nc1cccc2cccnc12)[C@@H]1[C@H](c2cccc(Br)c2)CC(=O)N1C(=O)OCc1ccccc1 | inactive
C[C@H](CO)N1C[C@H](C)[C@H](CN(C)Cc2ccc3c(c2)OCO3)Oc2ccc(NC(=O)Nc3ccc(C(F)(F)F)cc3)cc2C1=O | active
CC(C)NC(=O)Nc1cccc2c1O[C@@H](CN(C)S(=O)(=O)c1ccc(F)cc1)[C@@H](C)CN([C@@H](C)CO)C2=O | inactive
COc1ccc(NC(=O)N(C)C[C@@H]2OCCCC[C@@H](C)Oc3ccc(NC(=O)Cc4ccccc4)cc3C(=O)N([C@H](C)CO)C[C@@H]2C)cc1 | inactive
C[C@@H]1CCCCO[C@@H](CN(C)C(=O)c2ccccc2)[C@@H](C)CN([C@H](C)CO)C(=O)c2cc(NC(=O)CCC(F)(F)F)ccc2O1 | inactive
COc1ccc(NC(=O)Nc2ccc3c(c2)C(=O)N([C@@H](C)CO)C[C@H](C)[C@H](CN(C)Cc2ccc(C(F)(F)F)cc2)OCCCC[C@@H](C)O3)cc1 | inactive
C[C@@H]1CN([C@H](C)CO)C(=O)Cc2cc(NC(=O)Cc3cn(C)c4ccccc34)ccc2O[C@H]1CN(C)Cc1ccc(-c2ccccc2)cc1 | active
